36 compounds from PubChem BioAssay can be followed below.

The assay can be described thus: probe aNOTCH3 binding on compound microarray – biochemical, small-molecule microarray, 635/667 nm fluorescence, primary screen (AID 1120).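 Note: probe is a biotin-tagged antibody raised against NOTCH3 rather than NOTCH3 protein; score merges spot fluorescence near 667 nm with spot signal to noise.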 To be noted: higher = more signal.
`NC(=O)NCC#Cc1ccc2c(c1)[C@]1(C(=O)N2)[C@H](C(=O)N2CCCCCCC2)[C@H]2C(=O)O[C@H](c3ccccc3)[C@H](c3ccccc3)N2[C@@H]1c1ccc(O)cc1` returned a composite z-score of 1.38. Under `COCCOC(=O)N1C(=O)[C@@]2(c3cc(C#CC4=CCCCC4)ccc31)[C@H](C(=O)N1CCN(c3ncccn3)CC1)[C@H]1C(=O)O[C@H](c3ccccc3)[C@H](c3ccccc3)N1[C@@H]2c1ccccc1OCCO` stands 0.0433; under `COCCOC(=O)N1C(=O)[C@@]2(c3cc(C#CC4(O)CCCCCC4)ccc31)[C@H](c1ccccc1OCCO)N1[C@H](c3ccccc3)[C@H](c3ccccc3)OC(=O)[C@H]1[C@@H]2C(=O)N1CCCCCCC1`, 1.07.

`CCCCC=C[C@@H](NC(=O)c1ccc(C(F)(F)F)cc1)c1ccccc1` displayed a composite z-score of -0.165.

Compound `C=CCC(OC(C)=O)[C@@H]1[C@@H](N(Cc2ccc(-c3ccccc3)cc2)C(=O)c2ccc(C)cc2)c2cc(OCCCO)ccc2N1C(=O)c1ccc2ccccc2c1` (stereo partly specified) displayed a composite z-score of 0.0282. Under `CCCCC(=C=CC[C@@H](O)c1cccc(OCCO)c1)CCO` stands -0.119; under `CCOC(=O)C[C@H]1[C@H](OC(=O)Cc2ccc3c(c2)OCO3)[C@@H](NC(=O)c2ccccc2)c2cc(OCCCO)ccc2N1C(=O)Cc1ccc(OC)cc1`, -0.116; under `CCCCN1CC=CC23O[C@@H]4C=CCOC(=O)[C@@H]4[C@H]2C(=O)N(C(CO)C(C)C)[C@@H]3C1=O` (stereo partly specified), -0.279. Consider `COC(=O)[C@@]1(Cc2ccc(OC)cc2)[C@@H]2[C@@H](CC(=O)[C@H]2CC(=O)C(=O)N2CCCC2)CN1C(=O)c1ccccc1`, for which the composite z-score was found to be 1.75. Take `COC(=O)c1c(CC[C@@H](CO)NC(=O)N[C@@H](Cc2ccccc2)Cn2cc(-c3cncn3C)nn2)oc(C(C)=O)c1C(=O)OC`: the composite z-score was determined as 0.212. `C=CCC(OC(C)=O)[C@@H]1[C@@H](N(Cc2ccc(-c3cccc(C(F)(F)F)c3)o2)C(=O)c2cccc3ccccc23)c2cc(OCCCO)ccc2N1C(=O)c1ccc2ccccc2n1` (stereo partly specified) showed a composite z-score of 0.0248. Compound `CC(=O)NCCCC[C@@H]1NC(=O)[C@H]2C[C@@H](C(=O)NCCCCCC[N+](C)(C)C)[C@@H](c3ccc(O)cc3)N2C1=O` came in with a composite z-score of -0.0057. In turn, `N#Cc1ccc(C(O)C2C=CC3C(=O)NC(=O)C3N2Nc2ccccn2)cc1` (stereo unspecified) had a composite z-score of 0.0297. To `C=CCNC(=O)[C@H]1[C@@H]2C(=O)O[C@@H](c3ccccc3)[C@@H](c3ccccc3)N2[C@@H](c2ccccc2OCCO)[C@]12C(=O)N(C(=O)OCCOC)c1ccccc12` belongs -0.161. Take `C=CC[C@]1(C(=O)NCc2ccccc2)COC(c2ccc(OCCCO)cc2)=N1`: the composite z-score was determined as 0.0789.

For the compound `COc1cc2c(cc1O)C(C1CC1)N(Cc1ccc([N+](=O)[O-])o1)CC2` (stereo unspecified), the composite z-score worked out at 0.0159. In turn, `CCOC(=O)C[C@H]1[C@H](OC(=O)c2ccc(C(=O)c3ccccc3)cc2)[C@@H](NC(=O)c2ccc3ccccc3c2)c2cc(OCCCO)ccc2N1C(=O)c1ccc2ccccc2n1` displayed a composite z-score of 0.134.

Compound `CC(C)(C)N1CC=CC23O[C@@H]4/C=C\CCCOC(=O)C4[C@H]2C(=O)N(CCCCCCO)[C@@H]3C1=O` (stereo partly specified) had a composite z-score of -0.284. To `CCC[C@@H]1C=C(C(=O)OCC)[C@H](c2ccccc2)N1S(=O)(=O)c1ccc(C)cc1` belongs 0.341. `O=C1OCCC=C[C@H]2OC34C=CCN(CCN5CCOCC5)C(=O)[C@H]3N(CCCO)C(=O)[C@@H]4C12` (stereo partly specified) gave a composite z-score of -0.155. Under `CCOC(=O)C1=C[C@@H](C(C)(C)C)N(S(=O)(=O)c2ccc(C)cc2)[C@H]1c1ccccc1Cl` stands 0.0203; under `C[C@H]1C2[C@H](Cc3ccccc3)NC(=O)[C@]23C(=O)NCC(=O)N2CCC[C@H]2C(=O)NC/C=C\C/C=C/C3[C@@H]2O[C@]12C` (stereo partly specified), 0.155; under `COc1ccc([Si](C)(C)[C@@H]2[C@@H](CCO)O[C@]3(C(=O)N(Cc4ccccc4)c4ccc(N5C(=O)c6ccccc6Oc6ccccc65)cc43)[C@H]2C)cc1`, -0.192.

The compound `COCCOC(=O)N1C(=O)[C@@]2(c3ccccc31)[C@H](C(N)=O)[C@H]1C(=O)O[C@H](c3ccccc3)[C@H](c3ccccc3)N1[C@@H]2c1ccc(OCCO)cc1` yielded a composite z-score of -0.0055.

In turn, `COCCCNC(=O)[C@@H]1c2ccccc2C(=O)N(Cc2cc(C(F)(F)F)cc(C(F)(F)F)c2)[C@H]1c1ccc(CO)cc1` came in with a composite z-score of 0.531.

With `NCCCC[C@@H]1NC(=O)[C@H]2C[C@@H](C(=O)NCc3ccc(F)cc3)[C@@H](c3ccc(O)cc3)N2C1=O`, the composite z-score was found to be 0.125. Under `CC(C)C[C@@H]1NC(=O)[C@H]2C[C@@H](C(=O)NCCCCCNC(=O)CS)[C@@H](c3ccc(O)cc3)N2C1=O` stands -0.171; under `COC(=O)C(CC#Cc1ccc2c(c1)[C@]1(C(=O)N2)[C@H](c2ccc(O)cc2)N2[C@H](c3ccccc3)[C@H](c3ccccc3)OC(=O)[C@H]2[C@@H]1C(=O)N1CCc2cc(OC)c(OC)cc2C1)C(=O)OC`, 0.0032; under `C=CCNC(=O)[C@@H]1[C@H]2C(=O)O[C@H](c3ccccc3)[C@H](c3ccccc3)N2[C@H](c2ccccc2OCCO)[C@@]12C(=O)N(C(=O)OCCOC)c1ccc(C#CCCO)cc12`, 0.0807. Under `COc1ccc(CCNC(=O)[C@@]2(Sc3ccc(C)cc3)CC(=O)N(Cc3cc(C(F)(F)F)cc(C(F)(F)F)c3)[C@@H]2c2ccc(CO)cc2)cc1` stands -0.352; under `Cc1ccccc1C(O)C1C=CC2C(=O)N(c3ccccc3)C(=O)C2N1Nc1ccccc1F` (stereo unspecified), 0.195.

`NCCCC[C@@H]1NC(=O)[C@H]2C[C@@H](C(=O)NCc3ccc(F)cc3)[C@@H](c3cccc(OCCO)c3)N2C1=O` displayed a composite z-score of 0.156. Compound `Cc1c(NC(=O)/C(C#N)=C/c2ccc(Cl)cc2)c(=O)n(-c2ccccc2)n1C` registered a composite z-score of 0.029. For the compound `[N-]=[N+]=NCc1ccccc1C[C@]1(C(=O)N2CCOCC2)N=C(c2ccc(OCCCO)cc2)O[C@H]1c1ccccc1CN=[N+]=[N-]`, the composite z-score was found to be 0.598. `CCC(CC)C(O)C1C=CC2C(=O)N(C)C(=O)C2N1N1CCCCC1` (stereo unspecified) yielded a composite z-score of 0.499. As for `COCCOC(=O)N1C(=O)[C@@]2(c3cc(C#Cc4ccc(OC)cc4)ccc31)[C@H](c1ccc(OCCO)cc1)N1[C@H](c3ccccc3)[C@H](c3ccccc3)OC(=O)[C@H]1[C@@H]2C(=O)N1CCCCCCC1`, the composite z-score was determined as 1.29.
